# In PubChem BioAssay AID977606 (Broad Institute, 2014):
# Screen size: about 1,500 compounds; about 430 (29%) were called active. A selection follows. Potency and affinity values are given separately. Unmarked numbers belong to inactive results. No rule for the calls is given here.
# Assay: glucose-independent GLuc insulin release activation – cell-based, INS-1E, Gaussia luciferase, luminescence, cherry-pick, counter-screen for glucose-dependent insulin secretion activators, dose response (AID 977606);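 also: 0% = median of neutral control wells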
# Details: INS-1E Gaussia luciferase insulin secretion, no glucose, 100% = twice neutral-control luminescence; series mostly up to 35 µM; activation: at the top concentration
row,Structure (SMILES),activation [%]
1,O=C(N=C1SC2CS(=O)(=O)CC2N1c1ccc(F)c(Cl)c1)C1CC1 (stereo unspecified),13.8
2,CCCc1nc(-c2cc3cc(C)ccc3[nH]c2=O)no1,43.8
3,CC(=O)N1CCN(c2nnc(-c3ccc(C)cc3)c3ccccc23)CC1,-0.606
4,CC1Oc2ccccc2N(Cc2cccc(F)c2)C1=O (stereo unspecified),11.7
5,O=c1c2sccc2n(Cc2cccc(F)c2)c(=O)n1-c1ccc(F)cc1,-6.27
6,Cc1ccc(-c2ccc([C@@H]3[C@@H]4CN(Cc5ccccc5F)C[C@H]3N4)cc2)cc1,5.14
7,COc1ccc(CN(C)C(=O)COc2cccc(-n3cnnn3)c2)cc1OC,9.02
8,COc1cc(/C=N/NC(=O)CNC(=O)c2cccs2)ccc1O,0.237
9,O=C(Nc1ccc(F)cc1)C1COc2ccccc2O1 (stereo unspecified),-15.7
10,CN(C(=O)c1ccc(C#N)cc1)c1nnc(-c2cnccn2)s1,-8.7
11,CC(C)CCn1c(=O)c2ccccc2n2c(CN3CCOCC3)nnc12,8.19
12,COc1ccc(C(=O)/C=C2/c3ccccc3CC(C)(C)N2C)cc1OC,16.4
13,O=C(NC(=S)Nc1cccc2[nH]ncc12)c1ccccc1,-4.69
14,Nc1[nH]c(C(=O)c2ccccc2)c(-c2ccncc2)c1C(=O)NCc1cccc2ccccc12,-26.7
15,COc1cc(CN2CCC(n3nccc3NC(=O)C3CCOC3)CC2)ccc1F (stereo unspecified),-17.1
16,COc1ccc(C(=O)c2cnc[nH]2)cc1OC,-0.483
17,COc1ccc(C(=O)c2ccc(OC)c(OC)c2)cc1,-2.11
18,COc1ccc(C(=O)O/N=C(\N)c2ccc(OC)c(OC)c2)cc1,-1.47
19,COc1ccc(-c2nc(N)ncc2-c2ccc(OC)c(OC)c2)c(O)c1,10.8

row,Structure (SMILES),activation [%]
1,c1ccc(-c2nnc3n2-c2ccccc2SC3)cc1,0.882
2,COCCOC(=O)C1=C(C)NC(=O)N(C(C)=O)C1c1ccc(Cl)cc1 (stereo unspecified),-0.928
3,Cc1cc2nc(-c3ccc(Cl)cc3)c(Cc3ccsc3)n2c(C)c1Br,-6.36
4,CCn1c(C)nc2cc(S(=O)(=O)C(F)(F)F)ccc21,-6.94
5,COc1cc2[nH]c3c(Cl)ncnc3c2cc1OC,-0.758
6,COc1ccc(CC(=O)O/N=C(\N)c2ccccc2)cc1OC,-0.902
7,COc1ccc(/C=N/NC(=O)CCOc2ccccc2C)cc1OC,11.2
8,COc1ccc(/C=N/NC(=O)Cn2nnc3ccccc32)cc1OC,-12.4
9,CNS(=O)(=O)c1ccc2c3c(cccc13)C(=O)N2,3.01
10,CCOC(=O)c1c(N)c(C#N)c2n1CCCC2,-4.2
11,COc1ccc(NC(=O)C2CCCN2S(=O)(=O)c2ccc3c(c2)CC(C)N3C(C)=O)cc1OC (stereo unspecified),-7.94
12,COc1ccc(C2=NOC(C(=O)Nc3cccnc3)C2)cc1OC (stereo unspecified),9.59
13,COc1ccc(CC(=O)OCC(=O)N2CCCc3ccccc32)cc1OC,0.376
14,O=S(=O)(c1ccc(Cl)nc1)N1CCc2ccccc21,-0.653
15,CCOC(=O)c1sc2ncn(/N=C/c3cccnc3)c(=O)c2c1C,-12.6
16,COc1cc(C(=O)Nc2ccn(C)n2)ccc1OC(F)F,7.47
17,O=c1c2ccccc2nc(-c2ccco2)n1/N=C/c1ccco1,-8.39
18,O=c1c2ccccc2nc(-c2ccco2)n1Cc1ccccc1,-3.55
19,O=C([C@H]1O[C@@H](n2ccc(=O)[nH]c2=O)[C@H](O)[C@@H]1O)N1CCN(c2ccc(Cl)cn2)CC1,68.2

row,Structure (SMILES),activation [%]
1,Cc1nc2ccccc2c(=O)n1CCCN1CCOCC1,-11.5
2,CCCn1nc(C(=O)NC2CC2)c2ccccc2c1=O,-5.12
3,CCOCCCn1c(SCc2ccccc2)nnc1-c1ccncc1,6.18
4,CC(C)c1ccc(NC2CCCN(C(=O)c3cccnc3)C2)cc1 (stereo unspecified),-5.56
5,COc1ccc(CCn2ccc(O)c(Cc3c(F)cccc3Cl)c2=O)cc1OC,-4.25
6,CCN(C[C@H]1N[C@@](CC)(C(=O)OC)[C@H]2C(=O)N(C)C(=O)[C@@H]12)S(=O)(=O)c1ccc(OC)cc1,-1.45
7,COC(=O)C1=C(C)NC(=S)NC1c1ccc(OC)cc1 (stereo unspecified),7.53
8,COc1ccc(CCC(=O)NC2CCC(C)CC2)cc1 (stereo unspecified),-4.09
9,CNc1nc(Nc2ccccc2)nc(OCC(F)(F)F)n1,8.61
10,CCCCN(Cc1nc2ccccc2c(=O)[nH]1)C(=O)c1nn(C)c(=O)c2ccccc12,-9.37
11,c1cn2cc(-c3ccc(CN4CCOCC4)cc3)ccc2n1,-12.3
12,CC(C)CN(C(=O)C1CCCCC1)C1CCS(=O)(=O)C1 (stereo unspecified),-8.45
13,Cc1ccc(CN(C(=O)c2cccs2)C2CCS(=O)(=O)C2)cc1 (stereo unspecified),11
14,Cc1c(Cc2ccccc2)sc(NC(=O)c2ccco2)c1C(N)=O,-3.42
15,Cc1c(Cc2ccccc2)sc(NC(=O)C(C)(C)C)c1C(N)=O,38.4
16,COC(=O)c1cc(S(=O)(=O)NCC2CCN(Cc3cc(C)ccc3C)CC2)c[nH]1,8.92
17,Cc1ccc(C)c(OCC(=O)NCC(C)(C)N2CCOCC2)c1,-11.9
18,Cc1ccc(C)c(OCC(=O)Nc2cc(NC(=O)COc3cc(C)ccc3C)cc(C(=O)O)c2)c1,-15.1
